PubChem BioAssay (NCI)
This is part of a sample that, as a whole, favours compounds with a hit. Of some 79,000 tested, about 15% had one in any assay. Values without a mark were called inactive. Activity calls are given as the source filed them. No stated cut-off is given here; in the data, active means growth inhibition above about 70%; inactive means the rest.

What was measured:
[1] = NCI Yeast Anticancer Drug Screen. Data for the rad50 strain (AID 155);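 further: 0% = growth of vehicle-only cultures of the same strain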; conditions: S. cerevisiae rad50 strain growth inhibition; at 50.0 µM; hits give high values
How it was run: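 Cells are treated with compound, grown, and their growth is then scored against vehicle-only cultures of the same repair-deficient yeast strain.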

[2] = NCI Yeast Anticancer Drug Screen. Data for the mec2-1 strain (AID 157); conditions: S. cerevisiae mec2-1 strain, at 50.0 µM, hits give high values
How it was run: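 Strain: mec2-1 (DNA repair/cell cycle alteration). Compound exposure, then growth measured; inhibition expressed relative to vehicle.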

[3] = NCI Yeast Anticancer Drug Screen. Data for the sgs1 mgt1 strain (AID 161);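 further: 0% = growth of cultures given vehicle only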; conditions: S. cerevisiae sgs1 mgt1 strain, at 50.0 µM, hits give high values
How it was run: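 Test agents were incubated with a DNA-repair-mutant yeast strain. Growth was then read and compared against vehicle-treated controls.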

[4] = NCI Yeast Anticancer Drug Screen. Data for the cln2 rad14 strain (AID 165);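 further: 0% = growth equal to vehicle treated cultures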; conditions: S. cerevisiae cln2 rad14 strain, at 50.0 µM, hits give high values
How it was run: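 Compounds are applied to the cln2 rad14 yeast strain, and growth is then compared with that of vehicle-treated cultures to give inhibition.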

[5] = NCI Yeast Anticancer Drug Screen. Data for the bub3 strain (AID 167); conditions: S. cerevisiae bub3 mutant strain, at 50.0 µM, hits give high values
How it was run: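 Part of a panel of yeast mutants defective in DNA damage repair or cell cycle regulation. Each strain is grown with compound, and inhibition is calculated relative to solvent-treated cultures.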

[6] = NCI Yeast Anticancer Drug Screen. Data for the mlh1 rad18 strain (AID 175); conditions: S. cerevisiae mlh1 rad18 strain growth inhibition; at 50.0 µM; hits give high values
How it was run: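 Read-out is yeast growth inhibition, calculated against vehicle-only controls. The compound was applied to a strain engineered with DNA damage repair alterations.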

SMILES | growth inhibition [1] | growth inhibition [2] | growth inhibition [3] | growth inhibition [4] | growth inhibition [5] | growth inhibition [6]
ClC1=C(Cl)C2(Cl)C3C4CC(C5OC45)C3C1(Cl)C2(Cl)Cl (stereo not given) | 27.4% | -16.6% | 1.25% | 15.5% | 9.75% | -6.8%
O=S(=O)(O)C1CCC(O)C2[N-]CCCC21.O=S(=O)(O)C1CCC(O)C2[N-]CCCC21.[Zn+2] (stereo not given) | 1.75% | 0.9% | 6.2% | 25.8% | -10.7% | 5.05%
CCC[CH2][Sn]([CH2]CCC)[CH2]CCC.CCC[CH2][Sn]([CH2]CCC)[CH2]CCC | 99.4% (active) | 99.7% (active) | 99.7% (active) | 99.5% (active) | 99.7% (active) | 99.2% (active)
CC(O)c1ccc(Br)cc1 (stereo not given) | -7.95% | 13.3% | 3.55% | -72.4% | -1.45% | 16%
CCNCCc1ccc(N)cc1 | 5.05% | -2.95% | 0.8% | -6.75% | 1.85% | -2.65%
NC(N)=NN(N=O)C1CCCCC1 | 4.35% | 5.05% | -7.85% | -34.8% | -10.5% | 5.8%
COc1cc2c(cc1OC)-c1c3c(cc4c1[C@@H](C2)N(C)CC4)OCO3 | -23.8% | -12.8% | -12.8% | -1.9% | -21.7% | -17.6%
O=C(Nc1ccccc1)N(C1=NCC(CI)S1)c1ccc(F)cc1F (stereo not given) | 18.3% | 6.75% | -6.95% | 7.7% | 2.95% | -40.1%
S=C(SP(SC(=S)N1CCCCC1)SC(=S)N1CCCCC1)N1CCCCC1 | 28.9% | -31.9% | 47.5% | -10.2% | -2.2% | 39.7%
Clc1cc2nncc(N3CC3)c2cc1Cl | -3.25% | -24.4% | -3.75% | 9.95% | -7.8% | -21.4%
C/C=C(/C)C(=O)O[C@H]1CCN2CC=C(COC(=O)[C@@](O)([C@H](C)OC)C(C)(C)O)[C@H]12 | -17% | -15.8% | 3.65% | 11.6% | 7.55% | -44.2%
O=c1[nH]cc([N+](=O)[O-])cc1[N+](=O)[O-] | 1.5% | -16.6% | -2.25% | 22.7% | -15.6% | 0.5%
CC(Cl)CN(CC(C)Cl)C(=O)Oc1ccc(CC(N)C(=O)O)cc1 (stereo not given) | 31.1% | 0.7% | 25.4% | -20.6% | -0.1% | 20.3%
CS(=O)(=O)Oc1c(Cl)cc(S(=O)(=O)F)cc1Cl | 66.2% | 75% (active) | 82.8% (active) | 45.6% | 53.5% | 40.1%
C1CCC(N2CSC3CCCCC32)CC1 (stereo not given) | -0.65% | -12.2% | 4.35% | -18.2% | 16.2% | 5.6%
CC(=O)OC(C)(C)/C=C/C(=O)[C@](C)(O)[C@H]1[C@H](O)C[C@@]2(C)[C@@H]3CC=C4[C@@H](C=C(O)C(=O)C4(C)C)[C@]3(C)C(=O)C[C@]12C | -4.6% | -36.5% | -14.6% | -10.8% | -15.7% | -16.1%
N#Cc1ccc(/C=C/C(=O)O)cc1 | 17.2% | -10.4% | -9.15% | -60.2% | -9.9% | -4.3%
CCCCCSP(SCCCCC)c1ccccc1 | 79.8% (active) | 67.3% | 79.5% (active) | 37.6% | 40.4% | 61.8%
Oc1ccc(Cl)cc1Br | -2.4% | -14.6% | -1.1% | 12% | -23.4% | -0.15%
Cc1cccc(C)c1NC(N)=S | 3.85% | 6.15% | -10.6% | -86.7% | 6% | 3.25%

SMILES | growth inhibition [1] | growth inhibition [2] | growth inhibition [3] | growth inhibition [4] | growth inhibition [5] | growth inhibition [6]
CC(Cc1cccc2c1Nc1ccccc1S2)N(C)CCO (stereo not given) | -60.2% | -40.5% | -28.6% | -5.25% | -25.4% | -30.1%
COc1ccc(C)cc1C(CC(=O)O)CC(=O)N(CCCl)CCCl (stereo not given) | 39.6% | -2.45% | 6.05% | 17.7% | -1.95% | 21.6%
CC1(C)N=C(N/N=C/c2ccccc2)SP1(=O)NNc1ncccn1 (stereo not given) | -7.85% | 0.95% | -20.1% | 2.35% | 3.55% | 1.25%
CC(=O)OC1CC2(C)C(=CC1C1SCCS1)CCC1C2CCC2(C)C(OC(C)=O)CCC12 (stereo not given) | -7.6% | 3.2% | -31.5% | 14.7% | -49.5% | 11.3%
O=S(=O)(Nc1ccc(-c2ccccc2)cc1)c1ccc([As](=O)(O)O)cc1 | 38.6% | 24.7% | 54.2% | -1.65% | 18.9% | 40%
CCCCCCCCCCP(=O)(O)O | -4.9% | -27.4% | -13.3% | -30.3% | -1.6% | -2.85%
CCN(CC)CC(O)c1ccc(Br)cc1 (stereo not given) | 0.85% | -20.1% | -0.25% | -3.55% | 2.65% | 5.7%
[CH3][Sn]([Cl])([Cl])[c]1ccccc1 | -22.9% | 2.05% | 8.7% | -18.5% | -12.8% | 1.6%
CC(C)(C)NP(=O)(NC(C)(C)C)NC(C)(C)C | 5.65% | -9.6% | -17.2% | 4.85% | -8.5% | 8.2%
CC[CH2][Sn]([Br])([CH2]CC(=O)OC)[CH2]CC(=O)OC | 16.5% | 4.2% | 50.1% | -19.9% | 9.85% | 12.1%
CC(=O)OC(c1ccccc1Cl)C(Cl)(Cl)Cl (stereo not given) | -16.9% | -9.35% | -4.65% | -39.9% | -14.2% | -5.55%
NS(=O)(=O)c1cc(N(CCCl)CCCl)c([N+](=O)[O-])cc1[N+](=O)[O-] | -72.8% | -36.8% | -12.5% | 2.1% | -16.1% | -34.5%
COc1ccc(C(OCC2OC(n3ccc(Oc4c(F)c(F)c(F)c(F)c4F)nc3=O)CC2OP(OCCC#N)N(C(C)C)C(C)C)(c2ccccc2)c2ccc(OC)cc2)cc1 (stereo not given) | 18.1% | 4.8% | 6.65% | -9.2% | -7.2% | -2.65%
CO[C@H](C)[C@](O)(C(=O)OCC1=CC[N+]2([O-])CC[C@H](O)[C@@H]12)C(C)C (stereo not given in full) | 1.75% | -20.2% | 2.35% | 7.25% | -8.95% | -10.2%
C[CH2][Pb]([Br])([CH2]C)[CH2]C | -17.7% | -1.4% | -5.85% | -14.1% | -4.15% | -1.45%
CC(=O)CC(C)=O.CC(=O)CC(C)=O.[O]=[V] | -60.2% | -58% | -57.8% | -153% | -54.6% | -53.2%
OC1(C#[C][Hg][C]#CC2(O)CCCCC2)CCCCC1 | 95.2% (active) | 89.5% (active) | 90.7% (active) | 97.3% (active) | 97.4% (active) | 95.4% (active)
COC(N)=O | -15.6% | -10.2% | -16.9% | -15.9% | -2.6% | -8.3%
ClCCN(CCCl)c1ccc(/C=N\N=C\c2ccncc2)cc1 | 4.35% | -3.95% | 6.15% | -8.5% | 0.95% | -1.8%
Brc1ccc(-c2csc3c4ccccc4cc[n+]23)cc1 | 14.6% | -3.25% | 12.2% | -2.45% | 21.8% | -1.75%
